Screening data: PubChem, National Center for Advancing Translational Sciences (NCATS)
TRb-SRC2 inh: TRbeta-SRC2 interaction inhibition; P10828; TRbeta-SRC2 peptide binding, fluorescence polarization; receptor liganded with 1 µM T3; AID 1469; Potency, µM (titrated, usually from 106 µM), without a hit: at the highest dose activity change, negative = inhibition, hits mostly inhibitors; actives 0.065% (n = 280,000);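 note: plate controls were bound peptide for no effect and peptide without receptor for full effect; nearly all actives have a fitted effect of over 50% in size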
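Binding of a 20-amino-acid Texas Red SRC2 peptide (20 nM) to TRb ligand-binding domain (0.6 uM) with agonist T3 at 1 uM was followed by fluorescence polarization after a 5 hr room-temperature incubation.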
TR SRC2 fluor cs: counter-screen for TRb-SRC2 inhibitors: fluorescence interference | Potency, µM (highest dose often 106 µM), for the others: at the highest dose fluorescence change, negative = quenching | actives 0.29% (n = 280,000) | TRb/SRC2 Texas Red total fluorescence interference; active = well fitted curve in either direction with a large enough effect; inconclusive = small, poorly fitted or top-dose-only effect
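Flags fluorescent or light-absorbing compounds by total fluorescence, S + 2P, at 555 nm excitation and 632 nm emission. Mixture: 20 nM Texas Red SRC2 peptide, 0.6 uM human TRb LBD, 1 uM T3, 5% DMSO; compound exposure 5 h at ambient temperature.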
Tau FP inhib: blocks human tau fibril formation measured by polarization; P10636; actives 0.39% (n = 280,000); K18 P301L tau heparin fibrillization, Alexa594 FP, 6 h; Potency, µM (top dose mostly 57.7 µM), without a hit: top-dose activity, negative = inhibition, most hits filed as inhibitors; note: nearly all actives have a fitted effect of over 55% in size
Target sequence (P10636 561-689 P618L limits assumed): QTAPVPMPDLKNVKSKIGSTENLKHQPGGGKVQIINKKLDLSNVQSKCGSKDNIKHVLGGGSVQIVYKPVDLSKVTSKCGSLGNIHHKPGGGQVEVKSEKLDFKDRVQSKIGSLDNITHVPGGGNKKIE
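Compound effects on tau fibrillization are measured by Alexa 594 fluorescence polarization (ex 555, em 632 nm). K18 P301L tau is used at 15 uM with 0.24 uM labeled tracer, and 20 uM heparin induces aggregation over 6 hr at 37 C.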
Tau ThT inhib: tau fibrillization inhibition (ThT binding); P10636; recombinant tau K18 P301L, heparin-induced fibrillization, ThT fluorescence; Potency, µM (titrated, usually from 57.4 µM), inactives show at the highest dose activity, negative = inhibition, hits mostly inhibitors; actives 2.1% (n = 270,000); AID 1460; note: nearly all actives have a fitted effect of over 55% in size
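Using a mix of unlabeled (15 uM) and Alexa 594-labeled (0.24 uM) tau K18 P301L, heparin-triggered fibrillization over 6 hr at 37 C was scored by ThT fluorescence.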
Tau fluor counter: counter-screen for tau fibril formation inhibitors | tau K18 P301L (four-repeat tau fragment) Alexa594 fluorescence, heparin fibrillization | Potency, µM (titrated, usually from 57.7 µM), inactives show top-dose activity change, negative = decrease | actives 0.93% (n = 280,000) | AID 1463; note: nearly all actives have a fitted effect of over 55% in size
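Human K18 P301L tau (15 uM unlabeled plus 0.24 uM Alexa 594-labeled, final) in 100 mM sodium acetate pH 7 was mixed with compound and 20 uM heparin and incubated 6 hr at 37 C.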
GoLoco inh red: RGS12 GoLoco-Gai1 interaction inhibition; P63096; Gai1:RGS12 GoLoco peptide FP, rhodamine, 10 min; Potency, µM (series often up to 61.6 µM), for inactives: top-dose activity, negative = inhibition, most hits filed as inhibitors; actives 0.44% (n = 230,000); active = well fitted inhibition curve with a large enough effect, not every such curve was filed as active; inactive = no such curve, though single readings can be large or run the other way; note: nearly all actives have a fitted effect of over 30% in size
Target sequence (P63096 whole entry, looked up): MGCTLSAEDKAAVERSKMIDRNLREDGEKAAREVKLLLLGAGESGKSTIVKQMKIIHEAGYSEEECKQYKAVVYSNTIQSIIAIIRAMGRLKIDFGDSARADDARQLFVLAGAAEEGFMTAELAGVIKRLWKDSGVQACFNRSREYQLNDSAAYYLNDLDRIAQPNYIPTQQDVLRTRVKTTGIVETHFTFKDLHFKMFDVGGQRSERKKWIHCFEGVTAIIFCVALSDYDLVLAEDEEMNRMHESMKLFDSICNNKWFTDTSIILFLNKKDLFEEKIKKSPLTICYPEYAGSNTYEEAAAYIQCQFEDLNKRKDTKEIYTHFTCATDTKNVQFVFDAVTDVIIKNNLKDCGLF
An asterisk follows results filed as active; ? = inconclusive; . = no result given; [ ] = dose if it differs, or a comment. Shown are actives, neighbours in structure and some others; about 3.1% of the full set was active somewhere. Unless noted, calls come from the whole dose curve; as a rule, active = well fitted curve in the direction sought with a large enough effect; inconclusive = small, poorly fitted or top-dose-only effect, or another doubt; inactive = no such curve, though single readings can be large; an effect the other way counts as inactive or inconclusive. Unless noted, % is set by controls: 0 for no effect and ±100 for the full control effect; potency is the fitted concentration of half-maximal effect.

SMILES | TRb-SRC2 inh | TR SRC2 fluor cs | Tau FP inhib | Tau ThT inhib | Tau fluor counter | GoLoco inh red
N#CC12COC3(CCCCC3C1(C#N)C#N)OC2=N (centres undefined) | -5% | 1% | ? | 14µM* | -22% | -2%
Cc1cc(C=C2C(=O)c3ccccc3C2=O)c(C)n1-c1ccc(Cl)cc1 | 2% | 1% | 7% | ? | -18% | 9%
COc1ccc(C2C=C(c3ccc(C)cc3)Nc3c(C(=O)Nc4ccccc4)cnn32)cc1 (centres undefined) | -1% | -33% | ? | -5% | -8% | .
CN(C)S(=O)(=O)Oc1cccc(C(=O)Nc2cccc(Cl)c2)c1 | 2% | -8% | ? | -7% | ? | 3%
C=CCS/C(N)=N\N=C\c1c(O)ccc2ccccc12 | -3% | -2% | 9% | ? | 11µM*[quencher] | 7%
Cc1ccc(C(=O)ONc2ccc(N=O)cc2)cc1 | 12% | -6% | -3% | -27% | -12% | -4%
COc1ccccc1C1C([N+](=O)[O-])=CC([N+](=O)[O-])=CN1C (centres undefined) | -3% | 2% | 6% | ? | -2% | 32%
COC(=O)c1c(C)sc(-c2c(-c3ccc4c(c3)OCCO4)[nH]c3[nH]c(=O)[nH]c(=O)c23)c1O | 6% | ? | ? | ? | 20µM*[quencher] | .
CCCn1c(/C=C/c2ccco2)nc2ccccc21 | -19%[53 µM] | 3.5µM*[quencher] | 6% | 6% | 8% | 156%
CCC1OC23CCCCC2C(C#N)(C(=N)O3)C1(C#N)C#N (centres undefined) | -2% | 2% | ? | ? | -18% | 35µM*
CCOC(=O)N/N=C(/c1ccccc1)C1CCCCC1 | 1% | -2% | 3% | 2% | 2% | 6%
Cc1sc2ncnc(N/N=C/c3ccc(O)cc3)c2c1C | -7% | -11% | 9% | 4.5µM* | 13µM*[quencher] | -11%
CCOc1cc(CNc2ccc(N3CCCC3)cc2)cc(Cl)c1OC | -30% | 17% | 7.1µM* | 3.5µM* | ? | -2%
O=C(CCn1c(=O)c2ccccc2n(Cc2ccc(F)cc2Cl)c1=O)NCc1ccc2c(c1)OCO2 | 2% | 5% | -10% | 13% | 5% | .
COc1ccc(NC(=O)c2cc3c(Cl)nc4ccccc4c3s2)cc1OC | 1% | -2% | 7% | ? | 4.5µM*[quencher] | 2%
COc1ccc2[nH]c(C(O)(Cc3cccnc3)Cc3cccnc3)cc2c1 | 4% | 1% | -1% | -1% | 4% | 6%
COC(=O)C1=CN(C(C)C)C=C(C(=O)OC)C1c1cc2c(cc1Br)OCO2 | -9% | -1% | -2% | -2% | -2% | 15%
COc1cc(SSc2cc(OC)cc([N+](=O)[O-])c2N)c(N)c([N+](=O)[O-])c1 | 4% | -3% | ? | . | ? | 10µM*
CCCN(CCC)C(=O)Cn1c(=O)n(-c2ccc(CC)cc2)c(=O)c2c3c(sc21)CCC3 | -6% | 0.2µM*[quencher] | 2% | -14% | -10% | .
CCc1ccc(NC(=O)C2CCCN2S(=O)(=O)c2ccc3c(c2)n(C)c(=O)c(=O)n3C)cc1 (centres undefined) | 1% | -1% | 9% | 0% | 6% | 1%
O=C(CCC1CCCN(C(=O)c2ccncc2)C1)NCc1ccc(F)c(F)c1 (centres undefined) | 3% | -2% | 4% | -1% | 3% | 7%
CC1(c2ccccc2)CC(C)(C)N2C(=O)C3(C(C#N)=C(N)Oc4cc(O)ccc43)c3cccc1c32 (centres undefined) | -11% | -1% | 25µM* | -19% | ? | 7%
OCCN1CCN(C(=S)c2ccc(Cl)c(Cl)c2)CC1 | -7% | -2% | ? | 7.9µM* | -22% | -5%
CCN(CC)CCn1c(-c2ccccc2)csc1=Nc1ccccc1 | -1% | -2% | 6% | -9% | -12% | .
CCOC(=O)C(C)Oc1cc(Cl)c(C=O)cc1OC (centres undefined) | 0% | -2% | -1% | 2% | 2% | 7%
SMILES | TRb-SRC2 inh | TR SRC2 fluor cs | Tau FP inhib | Tau ThT inhib | Tau fluor counter | GoLoco inh red
O=C(CC1SC2=NCCN2C1=O)Nc1ccc(Br)cc1 (centres undefined) | -15% | -4% | -12% | -7% | -3% | 24%
Cc1ccc(C(NC(=O)Cc2cccs2)C(=O)Nc2ccc(C(C)C)cc2)cc1 (centres undefined) | 1% | -2% | -8% | 11% | -15% | .
O=C(Nc1ccc(Br)c(C(F)(F)F)c1)c1ccc(C(F)(F)F)cc1 | -4% | -1% | 22µM* | . | -28% | 13%
Cc1cccc(N=Nc2c(C)[nH]n(C(N)=S)c2=O)c1C | -6% | -1% | 10% | 7.9µM* | -9% | 9%
O=c1cc(-c2cc(O)c(O)c(O)c2)oc2cc(O)cc(O)c12 | 6% | -20% | 5% | 7.9µM* | 16µM*[quencher] | -4%
COC(=O)c1ccc(COc2ccc(/C=N/Nc3cccc(C(=O)O)c3)cc2)cc1 | 4% | -1% | -3% | 16µM* | ? | 4%
Cc1cc(N2C(=O)C(=O)/C(=C(/O)c3ccc(F)cc3)C2c2ccc(F)cc2)no1 (centres undefined) | 7% | -4% | 0% | -4% | 0% | 4%
CCOc1ccccc1CNc1ccc(O)cc1 | 28µM* | ? | 8.9µM* | 7.1µM* | ? | -46%
O=[N+]([O-])c1cc(Cl)cc(/C=N\Nc2ccccn2)c1O | -7% | -1% | -12% | 8.9µM* | 18µM*[quencher] | 1%
C=C(C)COc1ccc(-c2[nH]ncc2-c2ccccc2OC)c(O)c1 | -3% | -5% | -5% | ? | 16µM*[quencher] | 9%
Cc1ccc(S(=O)(=O)C2CS(=O)(=O)CC2O)cc1 (centres undefined) | -10% | -4% | 7% | 6% | 6% | 18%
COc1ccccc1CC(=O)Nc1ccc2nc(Nc3cccc(C(F)(F)F)c3)cc(C)c2c1 | 9% | -1% | -7% | -13% | 6.3µM*[quencher] | .
Cn1cccc1CC(=O)NNC(=S)NC(=O)c1ccc(F)cc1 | -1% | -6% | -4% | -17% | -5% | 9%
COc1cccc(NC(=O)Nc2ccncc2)c1 | 8% | -2% | 1% | -6% | -11% | 30%
COc1ccccc1/C=C/C1=NC(=C\C=C/c2ccccc2)/C(=O)O1 | -3% | -1% | -7% | 11µM* | -10% | 9%
CCCC1=NN2C(=N)/C(=C\c3ccc(SCc4ccco4)o3)C(=O)N=C2S1 | ? | 50µM*[fluorescent] | -12% | 10µM* | -27% | 326%
O=C1C(Nc2ccc(O)cc2)=C/C(=N/S(=O)(=O)c2cccs2)c2ccccc21 | ? | -2% | ? | 13µM* | 13µM*[quencher] | -2%
CC(=O)c1ccc(NC(=O)CSc2ccc3nnc(CCNS(=O)(=O)c4ccc(C)cc4)n3n2)cc1 | -3% | -1% | 3% | -15% | -14% | .
